This is part of a sample that, as a whole, favours compounds with a hit. Of some 83,000 tested, about 20% had one in any assay.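 Values shown are percent growth following 48 h exposure of cells in 96-well plates to a single concentration of compound; below 10 was considered active.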 A number with no mark means an inactive call. The source made the active and inactive calls.
tested on: UACC-257 melanoma; assay: NCI-60 one-dose screen, 48 h (100 = growth as untreated, 0 = no growth, -100 = all killed); settings: 10 µM unless noted

Compound | growth
CC(=O)O[C@H]1C(=O)[C@@]2(C)[C@H]([C@H](OC(=O)c3ccccc3)[C@]3(O)C[C@H](OC(=O)[C@H](OC(=O)OCC4COC(C)(C)O4)[C@@H](NC(=O)c4ccccc4)c4ccccc4)C(C)=C1C3(C)C)[C@]1(OC(C)=O)CO[C@@H]1C[C@@H]2O (stereo partly drawn) | 59.4%
CC[C@H](C)[C@H](NC(=O)C12CC(NC(C)=O)(C1)C2)C(=O)N(C)[C@H](C[C@@H](OC(C)=O)c1nc(C(=O)N[C@@H](Cc2ccccc2)C[C@H](C)C(=O)OC)cs1)C(C)C | 49.6%
CCn1cnc2c(Nc3cccc(Cl)c3)nc(N[C@@H]3CCCC[C@@H]3N)nc21 | 14.1%
O=C(O)C1C(C(=O)O)C2(Cl)C(Cl)=C(Cl)C1(Cl)C2(Cl)Cl.[Hg] (stereo not drawn) | 74.7%
CC[C@H](C)[C@H](NC(=O)[C@H]1CCCCN1C)C(=O)N(C)[C@H](C[C@@H](OC(C)=O)c1nc(C(=O)N[C@@H](Cc2ccccc2)C[C@H](C)C(=O)OC)cs1)C(C)C | 52.9%
CN1C(=O)C(=Cc2cn(CCCCCCn3c4ccccc4c(=O)c4ccccc43)c3ccccc23)C(=O)N(C)C1=O | 104%
CC(C)(C)C(=O)OCOP(=O)(OCOC(=O)C(C)(C)C)C1CCCN(O)C1=O (stereo not drawn) | 18.9%
COC(=O)[C@@H](C)C[C@H](Cc1ccc2ccccc2c1)NC(=O)c1csc([C@@H](C[C@H](C(C)C)N(C)C(=O)[C@@H](NC(=O)[C@H]2CCCCN2C)C(C)C)OC(C)=O)n1 | 77%
C=C1C(=O)O[C@H]2[C@H]1CC/C(COC(=O)C(=O)c1cn(Cc3ccccc3)c3ccccc13)=C\CC[C@@]1(C)O[C@@H]21 | -65.4% (active)
CN(CCCCN(C)CCOS(C)(=O)=O)CCOS(C)(=O)=O | 82.3%
NC(=O)CNc1ccc([As]=[As]c2ccc(NCC(N)=O)cc2)cc1 (stereo not drawn) | 37.2%

tested on: M14 melanoma; assay: as above; settings: 10 µM unless noted

Compound | growth
O=NN1CCCc2cccc(O)c21 | 22.2%
Fc1ccc2c(c1)c(-c1nc(-c3c[nH]c4ncccc34)cs1)cn2CCN1CCOCC1 | 41.6%
CC(=O)Nc1nc2c(s1)CC[C@@]1(C)C2=CC[C@H]2[C@@H]3CC[C@H](O)[C@@]3(C)CC[C@@H]21 | 36%
CN(C)CC(C(=O)Cc1ccccc1)c1ccccc1 (stereo not drawn) | 36%
CCOC(=O)[C@@H](C)C[C@H](Cc1ccccc1)NC(=O)c1csc([C@@H](C[C@H](C(C)C)N(C)C(=O)[C@H](CCC(C)C)NC(=O)[C@H]2CCCCN2C)OC(C)=O)n1 | -7.2% (active)
CCCCCCCCCCCCCCCCCC1OC[C@H](COC(=O)O[C@@H](C(=O)O[C@H]2C[C@@]3(O)[C@@H](OC(=O)c4ccccc4)[C@@H]4[C@]5(OC(C)=O)CO[C@@H]5C[C@H](O)[C@@]4(C)C(=O)[C@H](OC(C)=O)C(=C2C)C3(C)C)[C@@H](NC(=O)c2ccccc2)c2ccccc2)O1 (stereo partly drawn) | 29.6%
c1cnc2[nH]cc(-c3csc(-c4cn(CCCCN5CCCCC5)c5ccccc45)n3)c2c1 | 50.2%
C=C1C[C@](OC)([C@H](O)C(=O)N[C@@H](OC)[C@@H]2C[C@@H](O)C(C)(C)[C@@H](C[C@@H](COC)OC)O2)O[C@H](C)[C@@H]1C | -54.6% (active)
O=C(Nc1ccc(O)cc1)C(Cl)(Cl)Cl | 91.2%
Cc1c(NS(=O)(=O)c2ccccc2)ccc([N+](=O)[O-])c1Cl | 70.4%
CCCCN1CCCC[C@@H]1C(=O)N[C@H](C(=O)N(C)[C@H](C[C@@H](OC(C)=O)c1nc(C(=O)NC2CCC(C(=O)OC)CC2)cs1)C(C)C)C(C)C (stereo partly drawn) | -2.18% (active)
Cn1cc(-c2csc(-c3cn(CCCCN4CCCCC4)c4ccc(F)cc34)n2)c2cccnc21 | -78.7% (active)
CC1=C(CN)C2=C(C)C3(CC3)[C@@](C)(O)C(=O)C2=C1 | 96.1%
CC(=O)O[C@H]1C(=O)[C@@]2(C)[C@H]([C@H](OC(=O)c3ccccc3)[C@]3(O)C[C@H](OC(=O)[C@H](OC(=O)OC[C@H]4COC(C)(C)O4)[C@@H](NC(=O)c4ccccc4)c4ccccc4)C(C)=C1C3(C)C)[C@]1(OC(C)=O)CO[C@@H]1C[C@@H]2O | -19% (active)
Cn1cc(-c2csc(-c3cn(CCN4CCOCC4)c4ccc(F)cc34)n2)c2cccnc21 | 8.08% (active)
Brc1ccc2c(c1)c(-c1nc(-c3c[nH]c4ncccc34)cs1)cn2CCN1CCOCC1 | 63.8%
COC(=O)[C@@H](C)C[C@H](Cc1ccccc1)NC(=O)c1csc([C@@H](C[C@H](C(C)C)N(C)C(=O)[C@@H](NC(=O)[C@H]2CCCCN2C)C2CCCCC2)OC(C)=O)n1 | -35.1% (active)
CC(=O)OC1CCC2(C)C(CCC3C2CC(=O)C2(C)C3CC(Sc3ccc(N(CCCl)CCCl)cc3)C2C(C)=O)C1 (stereo not drawn) | 81%
COc1ccc(S(=O)(=O)N(Cc2ccc3c(c2)C=CC(C)(C)O3)c2ccccc2)cc1OC | 87.6%

Compound | growth
CC[C@H](C)[C@H](NC(=O)[C@H]1CCCCN1C)C(=O)N(C)[C@H](CC(=O)c1nc(C(=O)N[C@@H](Cc2ccccc2)C[C@H](C)C(=O)O)cs1)C(C)C | 57.9%
COC(=O)[C@@H](C)C[C@H](Cc1ccccc1)NC(=O)c1csc([C@@H](C[C@H](C(C)C)N(C)C(=O)[C@@H](NC(=O)C23CC(NC(C)=O)(C2)C3)C2CC2)OC(C)=O)n1 | 41%
O=C1CC2(CC3(Cl)C(Cl)=C(Cl)C2(Cl)C3(Cl)Cl)C(=O)O1 (stereo not drawn) | 95.4%
C[n+]1c(/C=C/c2ccc(N(CCCl)CCCl)cc2)sc2ccccc21 | 64.7%
CC[C@H](C)[C@H](NC(=O)NC(C)(C)C)C(=O)N(C)[C@H](C[C@@H](OC(C)=O)c1nc(C(=O)N[C@@H](Cc2ccccc2)C[C@H](C)C(=O)OC)cs1)C(C)C | 2.12% (active)
CCCCCCCC[N+](C)(CCCCCCCC)CCCCCCCC | -94.1% (active)
CC(=O)O[C@H]1C(=O)[C@@]2(C)[C@H]([C@H](OC(=O)c3ccccc3)[C@]3(O)C[C@H](OC(=O)[C@H](OC(=O)OC[C@@H]4COC(C)(C)O4)[C@@H](NC(=O)c4ccccc4)c4ccccc4)C(C)=C1C3(C)C)[C@]1(OC(C)=O)CO[C@@H]1C[C@@H]2O | -20% (active)
CC(=O)O[C@H]1C(=O)[C@@]2(C)[C@H]([C@H](OC(=O)c3ccccc3)[C@]3(O)C[C@H](OC(=O)[C@H](OC(=O)OCC4COC(C)(C)O4)[C@@H](NC(=O)c4ccccc4)c4ccccc4)C(C)=C1C3(C)C)[C@]1(OC(C)=O)CO[C@@H]1C[C@@H]2O (stereo partly drawn) | -14.7% (active)
CC[C@H](C)[C@H](NC(=O)C12CC(NC(C)=O)(C1)C2)C(=O)N(C)[C@H](C[C@@H](OC(C)=O)c1nc(C(=O)N[C@@H](Cc2ccccc2)C[C@H](C)C(=O)OC)cs1)C(C)C | 2.48% (active)
CCn1cnc2c(Nc3cccc(Cl)c3)nc(N[C@@H]3CCCC[C@@H]3N)nc21 | -45.8% (active)
O=C(O)C1C(C(=O)O)C2(Cl)C(Cl)=C(Cl)C1(Cl)C2(Cl)Cl.[Hg] (stereo not drawn) | 80.2%
CC[C@H](C)[C@H](NC(=O)[C@H]1CCCCN1C)C(=O)N(C)[C@H](C[C@@H](OC(C)=O)c1nc(C(=O)N[C@@H](Cc2ccccc2)C[C@H](C)C(=O)OC)cs1)C(C)C | 3.87% (active)
CN1C(=O)C(=Cc2cn(CCCCCCn3c4ccccc4c(=O)c4ccccc43)c3ccccc23)C(=O)N(C)C1=O | 94%
CC(C)(C)C(=O)OCOP(=O)(OCOC(=O)C(C)(C)C)C1CCCN(O)C1=O (stereo not drawn) | 26.6%
COC(=O)[C@@H](C)C[C@H](Cc1ccc2ccccc2c1)NC(=O)c1csc([C@@H](C[C@H](C(C)C)N(C)C(=O)[C@@H](NC(=O)[C@H]2CCCCN2C)C(C)C)OC(C)=O)n1 | 24.6%
C=C1C(=O)O[C@H]2[C@H]1CC/C(COC(=O)C(=O)c1cn(Cc3ccccc3)c3ccccc13)=C\CC[C@@]1(C)O[C@@H]21 | -66% (active)
CN(CCCCN(C)CCOS(C)(=O)=O)CCOS(C)(=O)=O | 76.4%
NC(=O)CNc1ccc([As]=[As]c2ccc(NCC(N)=O)cc2)cc1 (stereo not drawn) | 57.7%

— PubChem BioAssay (NCI)
